Compound activity as filed in PubChem BioAssay.
Compounds with a hit are over-represented: about 5.2% of the library has one in this group of screens.
Tau ThT inhib – qHTS for Inhibitors of Tau Fibril Formation, Thioflavin T Binding; Potency, µM (highest dose often 57.4 µM), inactives show at the top dose activity, negative = inhibition, actives largely listed as inhibitors; recombinant tau K18 P301L, heparin-induced fibrillization, ThT fluorescence; AID 1460, 2008; Microtubule-associated protein tau (Homo sapiens), P10636; 270,000 compounds, 2.1% hits; also: potency is read from the fitted curve at half-maximal effect; nearly all actives have a fitted effect of over 55% in size
Target sequence (P10636 561-689 P618L limits assumed): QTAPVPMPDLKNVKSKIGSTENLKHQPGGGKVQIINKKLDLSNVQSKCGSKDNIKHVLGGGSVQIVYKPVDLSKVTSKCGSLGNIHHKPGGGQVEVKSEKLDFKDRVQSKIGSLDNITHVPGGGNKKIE
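K18 P301L tau (15 uM + 0.24 uM Alexa 594-tagged), heparin 20 uM, NaOAc pH 7, 6 h 37 C; ThT 30 uM, 1 h RT, ex 450/em 510 nm.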
Coupling enz – qHTS Assay for Inhibitors of Fructose-1,6-bisphosphate Aldolase from Giardia Lamblia: Coupling assay counterscreen. coupling enzyme system counterscreen, AmpLite Red fluorescence. activity change, negative = inhibition, % at 58.2 µM, hits read low. 290,000 compounds, 0.67% hits; in the data active = activity change below about -30%
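Counterscreen of the coupled detection system alone, without aldolase: glyceraldehyde-3-phosphate coupling enzymes plus AmpLite Red readout. Compounds at 57.5 uM final, 10 min RT preincubation, 20 min RT reaction, fluorescence 525/598 nm.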
Sfp PPTase inh – qHTS Assay for Inhibitors of Bacillus subtilis Sfp phosphopantetheinyl transferase (PPTase) | 4'-phosphopantetheinyl transferase ffp (Bacillus subtilis), Q9F4F7 | Biochemical Sfp PPTase activity, qHTS | Potency, µM, without a hit: largest response in the series, negative = inhibition, most hits filed as inhibitors | 310,000 compounds, 3.5% hits;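 also: the enzyme is Sfp with the accession as filed and its product quenches rhodamine fluorescence; potency is read from the fitted curve at half-maximal effect; 0% = enzyme reaction without inhibitor and -100% = no enzyme wells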
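Step 1, compound plus 15 nM Sfp-PPTase, 15 min, room temperature. Step 2, add rhodamine-CoA (5 uM) and BHQ-2-YbbR (12.5 uM). Step 3, read 525/598 nm fluorescence at 0 and 30 min.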
Tau fluor counter – Counterscreen qHTS for Inhibitors of Tau Fibril Formation, Fluorescence Polarization; tau K18 P301L Alexa594 fluorescence, heparin fibrillization; 280,000 compounds, 0.93% hits; Potency, µM (doses to about 57.7 µM), without a hit: top-dose activity change, negative = decrease; also: potency is read from the fitted curve at half-maximal effect; nearly all actives have a fitted effect of over 55% in size
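Human tau K18 P301L (15 uM unlabeled, 0.24 uM Alexa 594-labeled) in 100 mM sodium acetate pH 7 with 20 uM heparin, 6 hr at 37 C. ThT 30 uM added, 1 hr ambient; Alexa 594 FP and total fluorescence read at 555/632 nm.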
Tau FP inhib – qHTS for Inhibitors of Tau Fibril Formation, Fluorescence Polarization; Microtubule-associated protein tau (Homo sapiens), P10636; Potency, µM (titrated, usually from 57.7 µM), inactives show at the top dose activity, negative = inhibition, most hits filed as inhibitors; AID 1468, 2008; 280,000 compounds, 0.39% hits; K18 P301L tau heparin fibrillization, Alexa594 FP, 6 h; also: potency is read from the fitted curve at half-maximal effect; nearly all actives have a fitted effect of over 55% in size
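Heparin (20 uM) drove fibril formation of recombinant tau K18 P301L, 15 uM unlabeled with 0.24 uM Alexa 594 label, for 6 hr at 37 C in 100 mM sodium acetate pH 7. Fluorescence polarization (555/632 nm) read 1 hr after 30 uM ThT.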
Numbers without * were called inactive; u = inconclusive; x = no result given; ! = not confirmed by another sample; [ ] = remark or other dose. Unless noted, calls follow the shape of the dose curve; as a rule, active = well fitted curve in the direction sought with a large enough effect; inconclusive = small, poorly fitted or top-dose-only effect, or another doubt; inactive = no such curve, though single readings can be large; an effect the other way counts as inactive or inconclusive. Unless noted, % is scaled to controls: 0 for no effect and ±100 for the full control effect.

SMILES	Tau ThT inhib	Coupling enz	Sfp PPTase inh	Tau fluor counter	Tau FP inhib
CCOC(=O)c1c2c(c(=S)n(-c3ccccc3)c1N)CCC2	25µM*	-19	13µM*	u	u
COc1ccc([C@]23Cc4ccccc4C(O2)c2c(cc(-c4ccccc4)oc2=O)O3)cc1	x	-9	8%	x	x
COc1cccc(Nc2nc(-c3sc(NC(=O)c4ccccc4)nc3C)cs2)c1	18µM*	1	-2%	32µM*[quencher]	8%
O=Nc1c(-c2c(O)[nH]c3ccccc23)[nH]c2ccccc12	2.8µM*	-6	-28%	16µM*[quencher]	u
COc1ccc(OC)c(-n2c(-c3ccc(C)cc3)n[nH]c2=S)c1	-5%	2	1%	-1%	-6%
O=C1Nc2c(c(=O)[nH]c(=O)n2-c2ccccc2)C1(NS(=O)(=O)c1ccc(Cl)cc1)C(F)(F)F (stereo not given)	3%	x	x	-3%	-1%
c1ccc(OCCOCCN2CCOCC2)cc1	-8%	2	11%	-4%	3%
O=C(N/N=C\c1ccc(O)c([N+](=O)[O-])c1)C1COc2ccccc2O1 (stereo not given)	10µM*	7	-3%	-12%	u
COC(=O)C1C2CC3c4[nH]c5cc(OC)ccc5c4CCN3CC2CC(OC(=O)c2cc(OC)c(OC)c(OC)c2)C1OC (stereo not given)	u	-19	-19%	u	7%
CCOC(=O)c1nn(-c2ccc(OCC)cc2)c2nc(CC(C)C)c(C#N)c(=O)n12	0%	6	50µM*	-10%	u
CCOC(=O)c1cc2c(=O)n3ccccc3nc2n(Cc2ccco2)c1=NC(=O)c1ccccc1OCC	u	7	45µM*	-12%	1%
COC(=O)N1C2=C(c3ccccc3[C@@H]1CC(=O)Nc1ccc3cc4ccccc4cc3c1)[C@@H]1C(=O)N(c3ccccc3)C(=O)[C@@H]1[C@H](C)C2	-10%[11.5 µM]	0	23%	-15%[11.6 µM]	8%[11.6 µM]
CCOC(=O)c1ccc(NCc2ccc3c(c2)OCO3)cc1	u	2	56µM*	u	9%
CC(=O)N[C@H]1[C@H](O[C@@H]2c3ccc(c(Cl)c3)Oc3cc4cc(c3O[C@@H]3O[C@H](CO)[C@@H](O)[C@H](O)C3C)Oc3ccc(cc3Cl)C[C@H]3NC(=O)[C@@H](N)c5ccc(O)c(c5)Oc5cc(O)cc(c5)[C@H](NC3=O)C(=O)N[C@H]4C(=O)N[C@H]3C(=O)N[C@@H]2C(=O)N[C@@H](C(=O)O)c2cc(O)cc(O[C@H]4O[C@H](CO)[C@@H](O)C(O)[C@@H]4O)c2-c2cc3ccc2O)O[C@H](CO)[C@@H](O)[C@@H]1O (stereo not given in full)	x	x	-22%	x	x
CSc1ccc(C2c3[nH]c4ccccc4c3CCN2C(=O)CCC2CCCC2)cc1 (stereo not given)	-1%	x	x	3%	-1%
COc1ccc(-n2c(NC(=O)c3ccc(Br)o3)c(C#N)c3nc4ccccc4nc32)cc1	14µM*	-16	-28%	u	-12%
Cc1ccc(/C=C2\NC(=S)NC2=O)cc1[N+](=O)[O-]	u	1	2%	-10%	0%
C=CCN1CC(C(=O)N(CCCN(C)C)C(=O)NCC)CC2c3cccc4[nH]cc(c34)CC21 (stereo not given)	x	-1	13%	x	x
Cc1ccc(/C=C2\Sc3ccccc3C2=O)s1	3.2µM*	0	0%	-15%	2%
COc1cccc([C@@H]2Oc3ccc(OC)cc3/C(=N/O[C@@H](C)c3cn([C@H]4COC[C@H]4O)nn3)[C@@H]2O)c1	-5%[11.5 µM]	-1	1%	-9%[11.6 µM]	-7%[11.6 µM]
CCCCC1=CC2=C(c3ccco3)C(=O)C(C)(OC(=O)c3ccc(OC)cc3)C(=O)C2=CN1CC(C)C (stereo not given)	-9%[11.5 µM]	-22	3.5µM*!	-4%[11.6 µM]	-14%[11.6 µM]
COc1ccc(-n2cccc2/C=C2/NC(=O)N(c3cccc(Cl)c3)C2=O)cc1	-3%	-1	-12%	-22%	2%
NCCC[C@@H](CC(=O)N[C@@H]1CCCC[C@H]1C(=O)N[C@H](CC(=O)N[C@@H](CCC(=O)O)CC(=O)O)Cc1ccccc1)NC(=O)C[C@H](CO)NC(=O)[C@@H]1CNCC[C@H]1N	-7%	1	9%	0%	2%
N#Cc1c2c(c(=S)n(-c3ccccc3)c1N)CCCC2	u	-26	32µM*	-10%	-4%
Cn1c(N)c(C#N)c2c(c1=S)COC(C)(C)C2	-6%	-8	10%	-7%	-5%
SMILES	Tau ThT inhib	Coupling enz	Sfp PPTase inh	Tau fluor counter	Tau FP inhib
O=C1/C(=C/c2ccncc2)SC(=S)N1Cc1ccccc1	u	-3	u	-24%	-1%
CC(=O)Oc1ccc2oc(/C=C/N(C)C)c([N+](=O)[O-])c2c1	28µM*	-1	9%	-16%	10%
Cc1cc(C)n2c(=S)[nH]nc2n1	u	0	2.8µM*	-16%	u
COc1ccc(Nc2ncc(C(=O)N3CCN(c4ccc(OC)cc4)CC3)c3ccccc23)cc1	u	x	x	14µM*[quencher]	u
O=C(Nc1ccccc1)c1ccc2nc(-c3ccco3)c(-c3ccco3)nc2c1	u	-38*	20µM*	u	u
COc1ccc(-c2cc(-c3cc(C)ccc3O)[nH]n2)cc1	u	-4	-2%	16µM*[quencher]	u
